The source made the active and inactive calls. The rule behind the calls is not given here. Where only a bound is given, the exact number is not on record here.

Data on 17 molecules can be found in PubChem BioAssay AID720650 (Broad Institute, 2013).

The nature of the test: C difficile toxins, biochemical counterscreen, UDPG substrate absence, confirmatory dose response (AID 720650). As to conditions: series mostly up to 19.5 µM. (The purpose of a counterscreen is to sort out artefacts and off-target activity.)
As usually defined, the AC50 is the concentration giving half of the maximal activity seen. Turning to `O=C1NN=C2CCCCCCC12` (configuration not stated), the AC50 result is “inactive”. With `CC(=O)Nc1cnc(-c2ccccc2O)cn1` the figure was 15.3 µM (active); with `CC(C)=CCOc1c2occc2cc2ccc(=O)oc12`, > 39 µM (inactive). Regarding `CC1(C)CC(=O)C(C=Nc2ccc(N)cc2)=C(O)C1`, the AC50 result was “inactive”. On to `O=C(C[C@H]1C[C@H]2c3cc(NC(=O)c4ccc5c(c4)OCO5)ccc3O[C@H]2[C@H](CO)O1)NCc1cccc(F)c1`, for which the AC50 result was “inactive”.

Turning to `COc1ccc(NC2CCCN(C(=O)CN3CCOC3=O)C2)cc1OC` (configuration not stated), the AC50 entry was “inactive”. To `CCCCNC(=O)C1CCN(S(=O)(=O)c2c(C)noc2/C=C\c2ccc(OC)cc2)CC1` belongs “inactive”; to `O=C(C1CCOCC1)N1CC[C@@H]2[C@@H](CO)Nc3ccc(-c4ccc(F)cc4)cc3[C@@H]21`, 22 µM (active); to `O=C(CN1C(=O)NC2(CCCc3ccccc32)C1=O)NCc1cccs1` (configuration not stated), “inactive”. For the molecule `FC(F)(F)c1cc(CCN2CCNC[C@H]2Cc2cccc3ccccc23)cc(C(F)(F)F)c1`, the AC50 is 19.9 µM (active). Regarding `COC(=O)C[C@H]1CC[C@@H]2[C@@H](COc3ccc(NC(=O)c4cccc(OC)c4)cc3C(=O)N2C)O1`, the AC50 result is “inactive”. Regarding `Cc1cccc(CN2CCN(c3ncccn3)CC2)c1`, the AC50 result is “inactive”. In the case of `CC(Sc1nc(N)cc(=O)[nH]1)C(=O)NCC(=O)Nc1ccc(F)c(F)c1F` (configuration not stated), the AC50 result is “inactive”. As to `Cc1ccc2nc(-c3ccc4c(c3)OCCO4)cn2c1`, the half-maximal activity concentration (AC50) was 12.4 µM (active).

For the molecule `Oc1ccc(Nc2nc(Cl)nc(NCc3ccco3)n2)cc1`, the AC50 result is “inactive”. To `CC(=O)Nc1ccc(Oc2nc(-c3ccccn3)nc3ccccc23)cc1` belongs 11 µM (active); to `Cc1ccc(C(=O)NCCn2cc(SCC(=O)Nc3cc(C)on3)c3ccccc32)cc1`, “inactive”.
